Hits are enriched below; roughly 3.5% of the tested compounds scored in any of these assays.
TEAD-YAP block = TEAD-YAP interaction inhibition | 1.4% of 640,000 active | HEK-TIYL cells, TEAD-Gal4/YAP UAS-luciferase luminescence | inhibition, % at 9.12 µM; in the data active = inhibition above about 32%;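 note: 0% = median of test compound wells and 100% = reference inhibitor wells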
FBW7 act = activators of human E3 ligase FBW7. Q969H0. AlphaScreen FBW7–phospho-cyclin E peptide binding, activator screen. normalized activity (activation), % at 26.1 µM. 0.13% of 650,000 active; in the data active = normalized activity above about 1.9%;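 note: purified mutant Fbw7 with reduced substrate affinity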
GPR151 activ = activators of human GPR151; activation, % at 11.2 µM; 1% of 650,000 active; PathHunter beta-arrestin GPR151 cells, luminescence; Q8TDV0; in the data active = activation above about 4.9%;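 note: 0% = median of compound wells and 100% = cells with positive control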
Target sequence (Q8TDV0 whole entry, looked up): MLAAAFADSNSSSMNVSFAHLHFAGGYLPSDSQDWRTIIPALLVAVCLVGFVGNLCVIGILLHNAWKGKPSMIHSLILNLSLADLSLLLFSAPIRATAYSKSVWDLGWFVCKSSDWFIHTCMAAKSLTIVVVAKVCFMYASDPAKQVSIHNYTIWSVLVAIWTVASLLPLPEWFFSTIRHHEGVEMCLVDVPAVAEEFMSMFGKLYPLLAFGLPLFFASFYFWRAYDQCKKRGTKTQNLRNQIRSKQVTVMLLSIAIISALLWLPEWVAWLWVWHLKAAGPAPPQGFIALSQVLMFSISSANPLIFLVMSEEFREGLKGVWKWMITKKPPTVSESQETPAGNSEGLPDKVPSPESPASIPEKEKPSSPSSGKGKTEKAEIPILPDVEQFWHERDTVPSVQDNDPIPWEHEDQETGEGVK
MITF inh = inhibitors of human MITF; AlphaScreen MITF homodimerization, bead proximity signal; inhibition, % at 2.6 µM; AID 1259374; 0.91% of 650,000 active; in the data active = inhibition above about 50%;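 note: 0% = vehicle wells with protein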
The depositor's hits bear a star; ! = a repeat was not active.

SMILES	TEAD-YAP block	FBW7 act	GPR151 activ	MITF inh
CCN(c1ccccc1)S(=O)(=O)c1ccc(OC)c(N)c1	52*	0	-1	-7
CCC1CCCCN1CCCNC(=O)Cn1cc2c(n1)CCCC2 (stereo unspecified)	3	0	-2	12
COc1ccc(CCc2nnc(CCC(=O)NCc3ccccc3F)o2)cc1	-47	0	0	-26
O=C(Nc1nnc(SCc2ccccc2)s1)c1cccs1	-16	0	1	10
COc1ccc(N2CCN(Cc3cccs3)CC2)cc1	0	-1	1	55*
CC(C)c1ccc(-c2csc(NC(=O)c3cc(Cl)cc(Cl)c3)n2)cc1	0	0	-1	-9
COc1ccc(/C=C2\SC(=Nc3cccc(O)c3)NC2=O)cc1OC	43*	0	1	3
CC(C)[C@@H](Cn1nnc2ccccc21)NC(=O)c1ccco1	11	0	1	1
CCC(CC)C(=O)N1CCCC(c2nc(-c3cccc(OC)c3)no2)C1 (stereo unspecified)	42*	0	-1	-1
CCOC(=O)N1CCN(c2c(NCc3ccccc3)c(=O)c2=O)CC1	56*	0	0	-5
COc1c2occc2cc2ccc(=O)oc12	-2	2.0*!	-1	1
COc1cc(C(=O)N/N=C(\C)c2ccco2)cc(OC)c1OC	53*	1	0	13
Cc1ncn(-c2ccc(Nc3ncc4cccc(-c5cnn(C(C)C)c5)c4n3)cc2)n1	52*	0	0	13
CCOC(=O)N1CCC(Nc2ncnc3c2cnn3-c2ccc(C)cc2C)CC1	39*	0	-1	-6
CCOC(=O)N1CCC(N2Cc3cc(C)ccc3OC(c3ccsc3)C2)CC1 (stereo unspecified)	4	0	-1	9
C=CCOc1ccc(/C(O)=C2\C(=O)C(=O)N(c3nc(C)c(C(=O)OC)s3)C2c2ccc(C(C)(C)C)cc2)c(C)c1 (stereo unspecified)	6	0	0	0
COc1ccc(CNC(=O)c2oc3ccc4c(c3c2C)C(=O)CC(C)(C)O4)cc1	-66	0	0	-16
COc1ccc(OC)c(C(=O)COC(=O)c2ccco2)c1	5	0	0	7
Cc1nc2ccccn2c1C(=O)NC1CCCc2ccccc21 (stereo unspecified)	40*	0	2	1
COc1ccc(NC(=O)c2cc([N+](=O)[O-])ccc2Cl)cc1	34*	0	1	4
CC1=NC(Nc2nc(C)c3cc(C)ccc3n2)=NC(C)(C)C1	37*	1	-1	-8
Nc1cc2c(cc1S(=O)(=O)O)C(=O)c1ccccc1C2=O	-11	0	-7	18
COc1ccc(-c2nc(-c3ccccn3)no2)cc1	97*	0	-12	-6
O=C(CSc1nc2ccc(N3C(=O)c4ccccc4C3=O)cc2s1)NCCc1ccccc1	13	0	-1	15
Cc1ccccc1OCC(=O)N/N=C/c1ccc(F)cc1	-2	0	1	12
SMILES	TEAD-YAP block	FBW7 act	GPR151 activ	MITF inh
Cc1c(NC(=O)CSc2ccccc2)c(=O)n(-c2ccccc2)n1C	8	0	2	-29
CCOc1ccccc1/C=N/N1C(=O)NC(C)(c2ccc(OC(F)F)cc2)C1=O (stereo unspecified)	-6	0	0	6
CCOC(=O)c1sc(-c2ccccc2)cc1NC(=O)c1ccc(S(=O)(=O)N2CCCC2)cc1	-3	0	-1	0
CCOc1cc(CN2CCN(Cc3cccc(Cl)c3)CC2)ccc1OC	15	0	1	40
Cc1cccc(NC(c2cccnc2)c2ccc3ccc(C)nc3c2O)n1 (stereo unspecified)	22	0	2	14
Cc1nn(-c2ccccc2)c(Cl)c1C(=O)Nc1ccc(C(=O)NCc2cccnc2)cc1	39*	0	-1	25
Cc1cc2ncn(C(=O)c3c(-c4c(Cl)cccc4Cl)noc3C)c2cc1C	-10	2.4*	0	9
COCCCNC(=O)/C(C#N)=C/c1cn(Cc2ccc(F)cc2)c2ccccc12	44*	2	2	12
CCOC(=O)Cn1cc(/C=C2/C(=O)N(c3cccc(C(=O)O)c3)N=C2C)c2ccccc21	-3	0	1	51*
Cc1ccc2ccc(C(Nc3ccccn3)c3ccccn3)c(O)c2n1 (stereo unspecified)	39*	0	0	6
COc1cc([N+](=O)[O-])ccc1NC(=S)NCc1ccco1	8	0	-3	15
COc1ccc(S(=O)(=O)/N=C2/C=C(Nc3ccccc3)C(=O)c3ccccc32)cc1	-11	0	-1	28
COc1ccc(S(=O)(=O)Nc2cccc(N(C)S(C)(=O)=O)c2)c(Cl)c1Cl	9	0	-2	5
